Laboratory results reported in PubChem BioAssay AID1159580 (chemical genetic matrix, 2015).
Values joined by “and” are separate entries in the source; they are usually repeats but may differ in a detail not shown here. Equal values may be shown once. Hit rate of the full screen: of about 5,500 compounds, about 2,000 (36%) were called active. Roughly 18% stayed inconclusive and do not appear here. Rule as the data show it: active = normalized growth mostly below about 0.91 (no sharp cut-off); inconclusive = no clear call, values can overlap the other calls; inactive = mostly above about 0.92. Some of the results follow.

Experiment: chemical genetic growth profiling, strain panel (AID 1159580);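 also: tested at 20 µM; growth read once vehicle control cultures reached saturation at 30 °C; 1 = growth at the plate median or of vehicle wells; lower values mean less growth of the strain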
Settings: S. cerevisiae deletion strains, growth OD

Measured: normalized growth

CC1(C)CC2C1CC[C@]1(CBr)CCC3C(CC(=O)O)C(=O)O[C@@]32C1 (stereo partly specified)
inactive: locus YAL021C, strain ccr4, stronger effect = lower value 0.992 | locus YAL026C, strain drs2, stronger effect = lower value 1.02 | locus YAL030W, strain snc1, stronger effect = lower value 1.01 | locus YBL061C, strain skt5, stronger effect = lower value 1.01 | locus YBR009C, strain hhf1, stronger effect = lower value 1.03 | locus YBR021W, strain FUR4, stronger effect = lower value 1.01 | locus YBR023C, strain chs3, stronger effect = lower value 1.01 | locus YBR171W, strain sec66, stronger effect = lower value 1.01 | locus YBR229C, strain ROT2, stronger effect = lower value 0.958 | locus YBR231C, strain swc5, stronger effect = lower value 1.01 | locus YBR279W, strain paf1, stronger effect = lower value 1.01 | locus YCL011C, strain gbp2, stronger effect = lower value 1.01 | locus YCL016C, strain dcc1, stronger effect = lower value 1.01 | locus YCL029C, strain bik1, stronger effect = lower value 0.985 | locus YCL061C, strain MRC1, stronger effect = lower value 1.01 | locus YCL069W, strain vba3, stronger effect = lower value 1.01 | locus YCR088W, strain abp1, stronger effect = lower value 1.01 | locus YDL005C, strain med2, stronger effect = lower value 1 | locus YDL035C, strain GPR1, stronger effect = lower value 0.984 | locus YDL040C, strain nat1, stronger effect = lower value 1.01 | locus YDL074C, strain BRE1, stronger effect = lower value 1 | locus YDL101C, strain DUN1, stronger effect = lower value 1 | locus YDL134C, strain PPH21, stronger effect = lower value 1.05 | locus YDL185W, strain tfp1, stronger effect = lower value 0.971 | locus YDL192W, strain arf1, stronger effect = lower value 0.976 | locus YDR001C, strain nth1, stronger effect = lower value 1.01 | locus YDR069C, strain doa4, stronger effect = lower value 1.02 | locus YDR101C, strain arx1, stronger effect = lower value 0.98 | locus YDR137W, strain rgp1, stronger effect = lower value 0.997 | locus YDR150W, strain NUM1, stronger effect = lower value 1 | locus YDR159W, strain sac3, stronger effect = lower value 1.03 | locus YDR162C, strain NBP2, stronger effect = lower value 0.976 | locus YDR195W, strain ref2 1 | locus YDR297W, strain sur2, stronger effect = lower value 1.01 | locus YDR318W, strain mcm21, stronger effect = lower value 0.989 | locus YDR334W, strain swr1, stronger effect = lower value 1.01 | locus YDR335W, strain msn5, stronger effect = lower value 1.02 | locus YDR388W, stronger effect = lower value 1 | locus YDR392W, strain spt3, stronger effect = lower value 0.968 | locus YDR502C, strain sam2, stronger effect = lower value 1.03 | locus YEL003W, strain gim4, stronger effect = lower value 1.02 | locus YEL037C, strain rad23, stronger effect = lower value 1.01 | locus YEL061C, strain CIN8 (second series), stronger effect = lower value 1.01 | locus YEL061C, strain CIN8, stronger effect = lower value 0.978 | locus YER015W, strain faa2, stronger effect = lower value 1 | locus YER016W, strain bim1, stronger effect = lower value 1.02 | locus YER110C, stronger effect = lower value 0.984 | locus YER111C, strain swi4, stronger effect = lower value 1.01 | locus YER155C, strain BEM2 (second series), stronger effect = lower value 1.04 | locus YER155C, strain BEM2, stronger effect = lower value 0.986 | locus YER167W, strain BCK2, stronger effect = lower value 0.993 | locus YFR010W, strain ubp6, stronger effect = lower value 1.01 | locus YGL078C, strain dbp3, stronger effect = lower value 1.04 | locus YGL086W, strain mad1, stronger effect = lower value 1 | locus YGL167C, strain pmr1, stronger effect = lower value 1.01 | locus YGL173C, strain kem1, stronger effect = lower value 1.01 | locus YGL227W, strain vid30, stronger effect = lower value 1.02 | locus YGL240W, strain doc1, stronger effect = lower value 1.03 | locus YGL248W, strain PDE1, stronger effect = lower value 1.03 | locus YGL253W, strain hxk2, stronger effect = lower value 1.01 | locus YGR135W, strain pre9, stronger effect = lower value 1.09 | locus YGR229C, strain SMI1, stronger effect = lower value 0.965 | locus YGR252W, strain gcn5, stronger effect = lower value 1.08 | locus YHR013C, strain ard1, stronger effect = lower value 1.01 | locus YHR027C, strain rpn1, stronger effect = lower value 1.01 | locus YHR030C, strain SLT2, stronger effect = lower value 0.983 | locus YHR079C, strain IRE1 (second series), stronger effect = lower value 0.994 | locus YHR079C, strain IRE1, stronger effect = lower value 1.02 | locus YHR094C, strain hxt1, stronger effect = lower value 0.979 | locus YHR129C, strain ARP1, stronger effect = lower value 0.995 | locus YHR142W, strain chs7, stronger effect = lower value 0.998 | locus YHR200W, strain rpn10, stronger effect = lower value 1 | locus YIL066C, strain RNR3, stronger effect = lower value 0.98 | locus YIL073C, strain SPO22, stronger effect = lower value 1.07 | locus YIL125W, strain kgd1, stronger effect = lower value 0.984 | locus YIR030C, strain dcg1, stronger effect = lower value 0.992 | locus YJL092W, strain hpr5, stronger effect = lower value 1.01 | locus YJL095W, strain BCK1 (second series), stronger effect = lower value 1.02 | locus YJL095W, strain BCK1, stronger effect = lower value 1.07 and 0.997 | locus YJL115W, strain asf1, stronger effect = lower value 1.02 | locus YJL129C, strain trk1, stronger effect = lower value 0.997 | locus YJL134W, strain LCB3, stronger effect = lower value 0.993 | locus YJL154C, strain vps35, stronger effect = lower value 1 | locus YJL164C, strain tpk1, stronger effect = lower value 1.03 | locus YJL166W, strain qcr8, stronger effect = lower value 1 | locus YJL168C, strain set2, stronger effect = lower value 1 | locus YJL187C, strain SWE1 (second series), stronger effect = lower value 1.02 | locus YJL187C, strain SWE1, stronger effect = lower value 1.02 | locus YJR066W, strain TOR1, stronger effect = lower value 0.922 | locus YJR075W, strain HOC1, stronger effect = lower value 1.02 | locus YKL009W, strain mrt4, stronger effect = lower value 0.976 | locus YKL068W, stronger effect = lower value 0.989 | locus YKL085W, strain MDH1 (second series), stronger effect = lower value 0.995 | locus YKL085W, strain MDH1, stronger effect = lower value 0.995 | locus YKL160W, strain elf1, stronger effect = lower value 0.99 | locus YKL190W, strain CNB1, stronger effect = lower value 0.994 | locus YKR001C, strain vps1, stronger effect = lower value 0.993 | locus YKR026C, strain gcn3, stronger effect = lower value 0.996 | locus YKR091W, strain srl3, stronger effect = lower value 1.01 | locus YLL001W, strain dnm1, stronger effect = lower value 1.03 | locus YLL026W, stronger effect = lower value 1.02 | locus YLL041C, strain sdh2, stronger effect = lower value 1.01 | locus YLR027C, strain aat2, stronger effect = lower value 1.01 | locus YLR039C, strain RIC1, stronger effect = lower value 1.07 | locus YLR058C, strain SHM2, stronger effect = lower value 0.996 | locus YLR102C, strain apc9, stronger effect = lower value 0.995 | locus YLR113W, strain HOG1, stronger effect = lower value 1.03 | locus YLR221C, strain rsa3, stronger effect = lower value 1.01 | locus YLR258W, strain gsy2, stronger effect = lower value 1.03 | locus YLR262C, strain YPT6 (second series), stronger effect = lower value 0.976 | locus YLR268W, strain sec22, stronger effect = lower value 0.96 | locus YLR320W, strain mms22, stronger effect = lower value 1.02 | locus YLR330W, strain CHS5, stronger effect = lower value 0.992 | locus YLR342W, strain FKS1, stronger effect = lower value 1.01 | locus YLR357W, strain rsc2, stronger effect = lower value 1.04 | locus YLR370C, strain arc18, stronger effect = lower value 1.01 | locus YLR371W, strain rom2, stronger effect = lower value 1.01 | locus YLR384C, strain iki3, stronger effect = lower value 1.01 | locus YLR418C, strain cdc73, stronger effect = lower value 1.04 | locus YML016C, strain PPZ1, stronger effect = lower value 0.997 | locus YML032C, strain rad52, stronger effect = lower value 0.992 | locus YML120C, strain ndi1, stronger effect = lower value 1.02 | locus YML124C, strain tub3, stronger effect = lower value 0.992 | locus YMR058W, strain fet3, stronger effect = lower value 1.02 | locus YMR078C, strain ctf18, stronger effect = lower value 0.998 | locus YMR125W, strain sto1, stronger effect = lower value 1 | locus YMR129W, stronger effect = lower value 1.01 | locus YMR205C, strain PFK2, stronger effect = lower value 1.02 | locus YMR223W, strain ubp8, stronger effect = lower value 1.02 | locus YMR231W, strain pep5, stronger effect = lower value 1 | locus YMR307W, strain GAS1, stronger effect = lower value 1.06 | locus YNL067W, strain RPL9B, stronger effect = lower value 1.03 | locus YNL071W, strain lat1, stronger effect = lower value 1.01 | locus YNL128W, strain TEP1, stronger effect = lower value 0.984 | locus YNL153C, strain GIM3, stronger effect = lower value 1.03 | locus YNL183C, strain NPR1, stronger effect = lower value 0.924 | locus YNL209W, strain ssb2, stronger effect = lower value 1.01 | locus YNL233W, strain BNI4, stronger effect = lower value 1.06 | locus YNL248C, strain rpa49, stronger effect = lower value 1.01 | locus YNL250W, strain rad50, stronger effect = lower value 0.973 | locus YNL271C, strain bni1, stronger effect = lower value 0.987 | locus YNL298W, strain CLA4, stronger effect = lower value 1 | locus YNL307C, strain MCK1, stronger effect = lower value 1.04 | locus YNL322C, strain KRE1 (second series), stronger effect = lower value 1.01 | locus YNL322C, strain KRE1, stronger effect = lower value 0.988 | locus YNR049C, strain mso1, stronger effect = lower value 1.02 | locus YNR052C, strain pop2, stronger effect = lower value 1.04 | locus YOL006C, strain TOP1, stronger effect = lower value 1.06 | locus YOL012C, strain htz1 1 | locus YOL147C, strain pex11, stronger effect = lower value 0.99 | locus YOR001W, strain rrp6, stronger effect = lower value 1.01 | locus YOR061W, strain CKA2, stronger effect = lower value 0.972 | locus YOR069W, strain VPS5, stronger effect = lower value 1.01 | locus YOR070C, strain gyp1, stronger effect = lower value 1.03 | locus YOR080W, strain dia2, stronger effect = lower value 1 | locus YOR083W, strain WHI5, stronger effect = lower value 0.986 | locus YOR106W, strain vam3, stronger effect = lower value 1.01 | locus YOR136W, strain idh2, stronger effect = lower value 0.994 | locus YOR144C, strain elg1, stronger effect = lower value 0.988 | locus YOR184W, strain ser1, stronger effect = lower value 0.957 | locus YOR231W, strain MKK1, stronger effect = lower value 1.01 | locus YOR265W, strain rbl2, stronger effect = lower value 1.01 | locus YOR270C, strain vph1, stronger effect = lower value 0.999 | locus YOR290C, strain snf2, stronger effect = lower value 0.99 | locus YOR316C, strain cot1, stronger effect = lower value 1 | locus YPL051W, strain arl3, stronger effect = lower value 1 | locus YPL078C, strain atp4, stronger effect = lower value 1.01 | locus YPL106C, strain sse1, stronger effect = lower value 1.02 | locus YPL240C, strain hsp82, stronger effect = lower value 1.01 | locus YPL241C, strain CIN2, stronger effect = lower value 0.999 | locus YPL256C, strain CLN2, stronger effect = lower value 0.972 | locus YPR119W, strain clb2, stronger effect = lower value 0.993 | locus YPR141C, strain kar3, stronger effect = lower value 0.991 | locus YPR163C, strain tif3, stronger effect = lower value 0.994 | locus YPR167C, strain met16, stronger effect = lower value 0.999 | strain wtn01, stronger effect = lower value 0.984
